Assay results taken from the antibiotic and cytotoxicity screens of Wong et al. (2023).
About 1,500 (3.8%) of roughly 39,000 compounds were called active. This excerpt belongs to a sample that is enriched for actives.

The compounds below were run on HSkMC (human skeletal muscle cells) (assay: cytotoxicity call (relative viability < 0.9)). Conditions: 10 µM.

Compound | cytotoxicity call
C[C@@H]1CN([C@@H](C)CO)C(=O)c2cc(NC(=O)Nc3ccc4c(c3)OCO4)ccc2O[C@@H](C)CCCCO[C@@H]1CN(C)Cc1ccc(C(=O)O)cc1 | inactive
N=C(N)SCc1csc(N)n1 | inactive
C[C@@H]1CN([C@H](C)CO)C(=O)c2cccc(NS(=O)(=O)c3ccc(Cl)cc3)c2O[C@H]1CN(C)C(=O)Nc1ccc(C(F)(F)F)cc1 | inactive
COc1ccc(NC(=O)Nc2ccc3c(c2)C(=O)N([C@@H](C)CO)C[C@H](C)[C@H](CN(C)Cc2ccncc2)OCCCC[C@@H](C)O3)cc1 | inactive
CC(C)NC(=O)Nc1ccc2c(c1)C(=O)N([C@H](C)CO)C[C@@H](C)[C@H](CN(C)S(C)(=O)=O)OCCCC[C@@H](C)O2 | inactive
C[C@H](CO)N1C[C@H](C)[C@H](CN(C)C(=O)Nc2cccc3ccccc23)Oc2ccc(NC(=O)Nc3ccc(F)cc3)cc2C1=O | inactive
Cc1noc(C)c1CC(=O)N1CCCC[C@@H]1CCOc1cccc(CN(C)Cc2cccc3cccnc23)c1 | inactive
COc1ccc(S(=O)(=O)Nc2ccc3c(c2)C(=O)N([C@@H](C)CO)C[C@H](C)[C@H](CN(C)S(=O)(=O)c2cn(C)cn2)OCCCC[C@@H](C)O3)cc1 | inactive
Cc1ccc(S(=O)(=O)Nc2ccc3c(c2)C(=O)N([C@@H](C)CO)C[C@H](C)[C@H](CN(C)C(=O)Nc2ccc(C(F)(F)F)cc2)OCCCC[C@H](C)O3)cc1 | inactive
COC1=C(N)C(=O)c2nc(-c3nc(C(=O)O)c(C)c(-c4ccc(OC)c(OC)c4O)c3N)ccc2C1=O | active
C[C@H]1CN([C@@H](C)CO)C(=O)c2cc(NS(=O)(=O)c3ccccc3)ccc2O[C@@H]1CN(C)Cc1ccc(Oc2ccccc2)cc1 | inactive
COCC(=O)N(C)C[C@H]1Oc2cc(C#Cc3cccnc3)ccc2S(=O)(=O)N([C@H](C)CO)C[C@H]1C | inactive
C[C@@H]1CN([C@@H](C)CO)S(=O)(=O)c2ccc(-c3cncnc3)cc2O[C@H]1CN(C)C(=O)c1ccc2c(c1)OCO2 | inactive
COc1cccc(S(=O)(=O)N(C)C[C@H]2Oc3ncc(-c4cccc(C(=O)N(C)C)c4)cc3C(=O)N([C@@H](C)CO)C[C@@H]2C)c1 | inactive
C[C@@H]1CN([C@@H](C)CO)C(=O)c2cc(NC(=O)Cc3cn(C)c4ccccc34)ccc2O[C@H]1CN(C)Cc1ccc(Cl)c(Cl)c1 | inactive
CC(=O)NCCn1cccc1 | inactive
Cc1cc2nc3ccc(N(C)C)cc3[s+]c2cc1N.[Cl-] | active
C[C@@H]1CN([C@H](C)CO)C(=O)c2cc(NC(=O)Nc3ccccc3)ccc2O[C@H]1CN(C)C(=O)Nc1cccc2ccccc12 | inactive
C[C@@H]1CN([C@H](C)CO)C(=O)Cc2cc(NS(C)(=O)=O)ccc2O[C@@H]1CN(C)S(=O)(=O)c1ccc(F)cc1 | inactive
C[C@@H]1CCCCO[C@@H](CN(C)CC2CC2)[C@H](C)CN([C@H](C)CO)C(=O)c2cc(NC(=O)Nc3ccc(C(F)(F)F)cc3)ccc2O1 | inactive
C[C@@H]1CN([C@@H](C)CO)C(=O)Cc2cc(NC(=O)CCCCCC(=O)Nc3ccccc3N)ccc2O[C@H]1CN(C)Cc1ccc(C(F)(F)F)cc1 | inactive
C[C@@H]1CN([C@H](C)CO)C(=O)c2cccc(NC(=O)Nc3ccccc3)c2O[C@H]1CN(C)Cc1ccc(C(F)(F)F)cc1 | active
C[C@H](CO)N1C[C@H](C)[C@@H](CN(C)CC2CCCCC2)Oc2c(NC(=O)Nc3ccc(C(F)(F)F)cc3)cccc2C1=O | active
CCOC(=O)c1c(CN2CCN(Cc3ccccc3)CC2)n(-c2ccccc2)c2cc(Br)c(OC)cc12 | inactive

Compound | cytotoxicity call
Cc1noc(C)c1S(=O)(=O)N(C)C[C@H]1Oc2ccc(NC(=O)Cc3cn(C)c4ccccc34)cc2CC(=O)N([C@H](C)CO)C[C@@H]1C | inactive
COc1ccc([Si](C)(C)[C@H]2[C@H](CC(=O)N3Cc4ccccc4C[C@H]3CO)O[C@@]3(C(=O)N(Cc4cccc(I)c4)c4ccccc43)[C@@H]2C)cc1 | inactive
C[C@@H](NC(=O)C[C@H]1C=C[C@H](NC(=O)CN2CCOCC2)[C@H](CO)O1)c1ccccc1 | inactive
C[C@@H]1CN([C@H](C)CO)C(=O)c2c(c3ccccc3n2C)-c2ccccc2CO[C@@H]1CN(C)Cc1ccc(C(F)(F)F)cc1 | active
C[C@H](CO)N1C[C@H](C)[C@H](CN(C)C(=O)Nc2ccc(C(F)(F)F)cc2)OCCCC[C@H](C)Oc2ccc(NS(=O)(=O)c3ccccc3)cc2C1=O | inactive
COc1ccc(NC(=O)N(C)C[C@@H]2OCCCC[C@@H](C)Oc3ccc(NC(=O)Nc4ccc(F)cc4)cc3C(=O)N([C@H](C)CO)C[C@@H]2C)cc1 | inactive
C[C@H]1CN([C@@H](C)CO)C(=O)Cc2cc(NC(=O)Cc3ccccc3)ccc2O[C@@H]1CN(C)S(=O)(=O)c1ccc(F)cc1 | inactive
COc1ccc(NC(=O)Nc2ccc3c(c2)C(=O)N([C@@H](C)CO)C[C@@H](C)[C@@H](CN(C)C(=O)NC2CCCCC2)OCCCC[C@@H](C)O3)cc1 | active
C[C@H](CO)N1C[C@H](C)[C@H](CN(C)C(=O)c2ccc3c(c2)OCO3)Oc2cc(-c3cncnc3)ccc2S1(=O)=O | inactive
CC(C)NC(=O)N(C)C[C@@H]1Oc2ccc(NC(=O)Cc3ccccc3)cc2C(=O)N([C@@H](C)CO)C[C@@H]1C | inactive
CN1CCN(C(=O)C[C@@H]2C=C[C@@H](NS(=O)(=O)c3cccc(F)c3)[C@@H](CO)O2)CC1 | inactive
Cc1ccc(S(=O)(=O)Nc2ccc3c(c2)CC(=O)N([C@H](C)CO)C[C@H](C)[C@H](CN(C)Cc2ccc(C(F)(F)F)cc2)O3)cc1 | active
O=C(C[C@H]1CC[C@H]2[C@@H](COC[C@H](O)CN2C(=O)Nc2cccc(F)c2)O1)NCCCN1CCOCC1 | inactive
O=C(N[C@@H](c1ccccc1)c1ccc2ccccc2n1)C1CCN(Cc2cccc(C(F)(F)F)c2)CC1 | inactive
C[C@@H]1CCCCO[C@@H](CN(C)S(=O)(=O)c2ccc(F)cc2)[C@H](C)CN([C@H](C)CO)C(=O)c2cc(NC(=O)Nc3ccc4c(c3)OCO4)ccc2O1 | inactive
CCN1C(=O)[C@H]2[C@H]3[C@H](O)[C@H](O)C/C(=N\OC[C@@H](O)COCc4ccco4)[C@@H]3CC[C@H]2C1=O | inactive
Cc1ccc(S(=O)(=O)Nc2ccc3c(c2)C(=O)N([C@H](C)CO)C[C@H](C)[C@H](CN(C)C(=O)Nc2ccc(F)cc2)OCCCC[C@H](C)O3)cc1 | inactive
Cc1ccc(S(=O)(=O)Oc2ccc(/N=N/c3ccc(-c4ccc(/N=N/c5c(O)ccc6cc(S(=O)(=O)O)cc(S(=O)(=O)O)c56)c(C)c4)cc3C)cc2)cc1 | inactive
C[C@H]1O[C@@H](O[C@H]2[C@@H](O)[C@@H](O)[C@@H](O[C@H]3CC[C@]4(C)[C@H]5CC=C6[C@H]7CC(C)(C)[C@H]8C[C@]7(C(=O)O8)[C@@H](O)C[C@]6(C)[C@@]5(C)CC[C@H]4C3(C)C)O[C@@H]2CO)[C@@H](O)[C@@H](O[C@H]2OC[C@@H](O)[C@@H](O)[C@@H]2O)[C@@H]1O | inactive
O=C(C[C@@H]1C=C[C@H](NC(=O)c2ccc3c(c2)OCO3)[C@H](CO)O1)NCc1ccc(Oc2ccccc2)cc1 | inactive
C[C@@H]1CCCCO[C@H](CN(C)Cc2ccncc2)[C@@H](C)CN([C@@H](C)CO)C(=O)c2cc(NC(=O)Nc3ccccc3)ccc2O1 | inactive
C[C@@H]1CCCCO[C@H](CN(C)S(=O)(=O)c2cccs2)[C@@H](C)CN([C@H](C)CO)C(=O)c2cc(NC(=O)CCC(F)(F)F)ccc2O1 | inactive
C[C@@H]1CN([C@H](C)CO)C(=O)c2cc(NC(=O)Nc3cccc4ccccc34)ccc2O[C@@H]1CN(C)C(=O)Nc1ccc2c(c1)OCO2 | inactive
CCN(CC)CCCCNc1ncc2cc(-c3cc(OC)cc(OC)c3)c(NC(=O)NC(C)(C)C)nc2n1 | active

Compound | cytotoxicity call
COc1ccc2c3c([nH]c2c1)[C@@H](CO)N(Cc1ccccc1)C[C@]13CCN(CC1)C(=O)Nc1cccc(c1)F | inactive
C[C@@H]1CCCCO[C@@H](CN(C)Cc2ccccc2)[C@@H](C)CN([C@H](C)CO)C(=O)c2cc(NC(=O)Nc3cccc4ccccc34)ccc2O1 | inactive
Cc1ccc(S(=O)(=O)N(C)C[C@H]2Oc3ccc(NC(=O)CCCN(C)C)cc3CC(=O)N([C@H](C)CO)C[C@@H]2C)cc1 | inactive
C[C@@H]1CN([C@H](C)CO)C(=O)c2cc(NS(=O)(=O)c3ccc(F)cc3)ccc2O[C@H]1CN(C)Cc1ccncc1 | inactive
CCCC[P+](CCCC)(CCCC)Cc1ccc(NC(=O)[C@@H](Cc2ccc3ccccc3c2)N=C(NC2CCCCC2)NC2CCCCC2)cc1 | active
COC(=O)CCCCCCC(=O)Nc1ccc([C@H]2O[C@@H](CSc3nc(-c4ccccc4)c(-c4ccccc4)o3)C[C@H](c3ccc([N+](=O)[O-])cc3)O2)cc1 | inactive
C[C@@H]1CCCCO[C@@H](CN(C)Cc2ccc(C(=O)Nc3ccccc3N)cc2)[C@@H](C)CN([C@H](C)CO)C(=O)c2cc(NC(=O)Nc3cccc4ccccc34)ccc2O1 | inactive
C[C@@H]1CN([C@H](C)CO)C(=O)c2c(c3ccccc3n2C)-c2ccccc2CO[C@H]1CN(C)Cc1ccc2c(c1)OCO2 | inactive
C=CCC[C@@H](Cc1ccc(F)cc1)C(=O)O[C@@H](CNC(=O)[C@H](CC=C)CC(=O)N(CCO)Cc1ccccc1)c1ccccc1 | active
CCc1ccc(NC(=S)Nc2ccccc2C(C)C)cc1 | inactive
C[C@H]1CN([C@@H](C)CO)C(=O)Cc2cc(NS(=O)(=O)c3ccc(Cl)cc3)ccc2O[C@@H]1CN(C)Cc1ccc(C(F)(F)F)cc1 | active
COc1ccc(S(=O)(=O)Nc2ccc3c(c2)CC(=O)N([C@H](C)CO)C[C@@H](C)[C@H](CN(C)C(=O)Nc2c(C)noc2C)O3)cc1 | inactive
C[C@@H]1CN([C@@H](C)CO)C(=O)c2cc(NS(=O)(=O)c3ccc(Cl)cc3)ccc2O[C@H]1CN(C)Cc1ccc(-c2ccccc2)cc1 | active
C[C@H](CO)N1C[C@H](C)[C@@H](CN(C)Cc2ccc(C(F)(F)F)cc2)Oc2c(NC(=O)Nc3ccccc3)cccc2C1=O | inactive
C[C@@H]1CN([C@H](C)CO)C(=O)c2cccc(NC(=O)c3nc4ccccc4s3)c2O[C@H]1CN(C)C(=O)Nc1cccc2ccccc12 | inactive
COc1ccc(NC(=O)Nc2ccc3c(c2)C(=O)N([C@@H](C)CO)C[C@H](C)[C@@H](CN(C)C(=O)Cc2ccccc2)OCCCC[C@@H](C)O3)cc1 | inactive
C[C@@H]1CN([C@@H](C)CO)S(=O)(=O)c2ccc(-c3ccc(F)cc3)cc2O[C@@H]1CN(C)S(C)(=O)=O | inactive
C[C@@H]1CN([C@@H](C)CO)C(=O)c2cccc(NC(=O)c3nc4ccccc4s3)c2O[C@@H]1CN(C)S(=O)(=O)c1cn(C)cn1 | inactive
COc1ccc(C[C@@H](N)C(=O)N[C@@H]2[C@@H](O)[C@@H](n3cnc4c(N(C)C)ncnc43)O[C@@H]2CO)cc1 | active
C[C@@H]1CCCCO[C@@H](CN(C)S(=O)(=O)c2cccs2)[C@H](C)CN([C@H](C)CO)C(=O)c2cc(NC(=O)CCC(F)(F)F)ccc2O1 | inactive
COc1ccc(NC(=O)N(C)C[C@H]2OCCCC[C@@H](C)Oc3ccc(NS(=O)(=O)c4ccc(F)cc4)cc3C(=O)N([C@@H](C)CO)C[C@H]2C)cc1 | inactive
C=C(NC(=O)C(=C)NC(=O)c1csc(C2=NC3c4csc(n4)C4NC(=O)c5csc(n5)C(C(C)(O)C(C)O)NC(=O)C5CSC(=N5)C(=CC)NC(=O)C(C(C)O)NC(=O)c5csc(n5)C3(CC2)NC(=O)C(C)NC(=O)C(=C)NC(=O)C(C)NC(=O)C(C(C)CC)NC2C=Cc3c(C(C)O)cc(nc3C2O)C(=O)OC4C)n1)C(N)=O (stereo not given) | inactive
